Screening data (PubChem)
PRMT1 FP inh: blocks human protein arginine methyltransferase 1; Q99873; recombinant PRMT1, activity-based probe fluorescence polarization; inhibition, % at 2.79 µM; 370,000 tested, 1.3% active; AID 652257;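 active = inhibition above about 21% made by adding two undisclosed values, limit read from the data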
ALR inh: human ALR oxidase inhibition via reduced H2O2; purified ALR, DTT oxidation, H2O2 HRP-luminol luminescence; inhibition, % (no concentration beside the values); 290,000 tested, 3.8% active; P55789; AID 485317;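 active = mean replicate inhibition above about 79%, with every replicate also reaching it, limit read from the data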
Target sequence (P55789 whole entry, looked up): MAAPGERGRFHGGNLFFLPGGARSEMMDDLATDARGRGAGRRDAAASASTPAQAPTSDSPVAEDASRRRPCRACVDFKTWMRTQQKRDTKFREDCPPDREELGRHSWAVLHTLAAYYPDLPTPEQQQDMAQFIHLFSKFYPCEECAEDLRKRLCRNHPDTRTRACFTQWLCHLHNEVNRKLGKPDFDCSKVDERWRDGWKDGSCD
LANA-H2A inh: blocks KSHV LANA binding to histone H2A/H2B; 320,000 tested, 0.6% active; inhibition, % (concentration not given with the values); cell-free LANA-H2A/H2B peptide, fluorescence polarization; in the data active = inhibition mostly above about 10%, no sharp cut-off; inactive = mostly below about 6.7%
ABHD5 PLIN5 PPI: ABHD5-PLIN5 protein interaction inhibition. Q00G26+Q8WTS1. Split G. princeps luciferase complementation, luminescence, 4 h. inhibition, % at 4 µM. 360,000 tested, 0.78% active;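 active = inhibition above the mean inhibition across every tested compound plus 3 SD, cut at about 22% in these data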
rCAG RNA binder: molecules binding r(CAG) RNA repeats | r(CAG) RNA repeat, TO-PRO-1 dye displacement fluorescence | inhibition, % at 3 µM | 370,000 tested, 1.3% active | AID 651821;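 active = inhibition above the plate cutoff, the mean of all test compounds on that plate plus 3 SD, cut at about 35% in these data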;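 also: higher means more dye released from RNA so lower well fluorescence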
Rtt109 Vps75: blocks Candida albicans Rtt109/Vps75 acetyltransferase activity; 330,000 tested, 0.16% active; purified Rtt109/Vps75, ThioGlo CoA-SH fluorescence, 4 h; inhibition, % at 34.9 µM; AID 540336;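 active = inhibition of at least 50% in every replicate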
Target sequence (Q5AAJ8 whole entry, looked up): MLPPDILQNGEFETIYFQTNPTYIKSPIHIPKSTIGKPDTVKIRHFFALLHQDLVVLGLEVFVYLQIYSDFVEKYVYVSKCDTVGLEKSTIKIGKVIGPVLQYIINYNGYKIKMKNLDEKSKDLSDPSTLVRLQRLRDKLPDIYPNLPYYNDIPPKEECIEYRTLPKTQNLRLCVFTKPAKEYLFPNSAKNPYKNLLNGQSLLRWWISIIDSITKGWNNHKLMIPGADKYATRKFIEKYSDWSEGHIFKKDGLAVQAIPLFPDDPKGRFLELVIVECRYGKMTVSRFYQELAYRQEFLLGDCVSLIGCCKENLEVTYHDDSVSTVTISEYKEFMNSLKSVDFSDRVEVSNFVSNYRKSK
rCAG binder conf: r(CAG) RNA repeat binding, confirmation. shares compounds with rCAG RNA binder. inhibition, % at 3 µM. 4,300 tested, 70% active. TO-PRO-1 dye displacement fluorescence. AID 652065;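 active = inhibition above a per-plate cutoff, the mean inhibition of sample wells plus 3 SD, cut at about 35% in these data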;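 also: loss of TO-PRO-1 fluorescence as compound displaces dye from 1x1 AA loop RNA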
dCAG dye counter: DNA CAG dye complex inhibition counter-screen | shares compounds with rCAG RNA binder | d(CAG) DNA oligo TO-PRO-1 dye displacement, fluorescence | inhibition, % at 3 µM | 4,300 tested, 94% active;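 active = inhibition above its plate's cutoff, the mean test-well inhibition plus 3 SD, cut at about 4.8% in these data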;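 also: hits displace the dye from DNA and so lower well fluorescence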
Numbers stand for hits; . = inactive; / = no result given; + = active, no number. Hits are enriched below; roughly 5.9% of the tested compounds scored in any of these assays.

SMILES	PRMT1 FP inh	ALR inh	LANA-H2A inh	ABHD5 PLIN5 PPI	rCAG RNA binder	Rtt109 Vps75	rCAG binder conf	dCAG dye counter
O=C(CC(CC(=O)c1ccc(Cl)cc1)c1ccccc1C(=O)O)c1ccc(Cl)cc1	.	.	.	.	42	.	54	13
O=C(COc1ccccc1/C=C1/NC(=O)NC1=O)Nc1ccccc1	.	.	.	.	.	.	/	/
Cn1nc(N2CCN(S(=O)(=O)c3ccccc3)CC2)c(=O)n(C)c1=O	.	.	/	.	.	.	/	/
Cc1c(CC(=O)O)c(=O)oc2cc(OCc3ccc(Cl)cc3)ccc12	.	.	44	.	38	.	.	6.9
COc1ccc(CC(=O)N/N=C/c2ccc(-c3ccc(F)cc3)o2)cc1OC	.	.	.	.	.	.	/	/
O=C(O)c1cc(-c2c[nH]c3ccccc23)nc2ccc3ccccc3c12	.	91.9	.	.	52.0	.	45.0	11.2
Cc1ccc(Cc2c(C3CCCCC3)nc3ccc(Br)cn23)cc1	.	/	/	.	.	/	/	/
CC(C)c1ccc(CC(=O)N2CCC2(C)C(=O)NS(=O)(=O)c2ccc(Cl)s2)cc1 (stereo not drawn)	.	/	/	.	39.8	/	40.8	10.9
Cc1cccc(Nc2ncnc(N)c2[N+](=O)[O-])n1	.	.	.	.	.	.	/	/
COc1ccc(-c2cc(=O)oc3cc(OC(C)C(=O)NC(Cc4c[nH]c5ccc(O)cc45)C(=O)O)ccc23)cc1 (stereo not drawn)	.	.	.	.	44	.	43	13
COC(=O)C1CCN(C(=O)c2cc(-c3ccco3)nc3ccccc23)CC1	22	.	.	.	41	.	.	15
CN(CC(=O)Nc1ccccc1C(F)(F)F)CC(=O)N1CCCCCC1	.	.	.	.	.	.	/	/
COc1ccccc1NC(=O)c1ccc(NC(=O)COC(=O)C2CCCO2)cc1 (stereo not drawn)	/	/	/	.	/	.	/	/
S=C(Nc1ccc(Br)cc1)OC1CCC12CCC(c1ccccc1)CC2 (stereo not drawn)	.	/	/	/	.	/	/	/
O=c1c2cc(Br)ccc2nc(-c2ccc(Cl)cc2)n1O	.	/	.	.	.	.	/	/
COc1ccc(S(=O)(=O)N2c3ccc(F)cc3CCC2C)cc1 (stereo not drawn)	.	.	.	.	.	.	/	/
CCOc1cc(-c2c(C#N)c(=O)[nH]c3c2c(C)nn3-c2ccc(F)cc2)ccc1O	.	.	.	.	48	.	.	6.6
COc1ccccc1NC(=O)C(=O)NNS(=O)(=O)c1ccc2ccccc2c1	.	.	.	.	38.2	.	.	6.1
CCOC(=O)c1ccc(NC(=O)C2COc3ccccc3O2)cc1 (stereo not drawn)	.	/	.	.	.	.	/	/
Cc1c(NC(=O)C2CCCN(S(=O)(=O)c3ccc(C(C)(C)C)cc3)C2)c(=O)n(-c2ccccc2)n1C (stereo not drawn)	.	/	/	/	.	/	/	/
CC(C)(C)OC(=O)/C=C/[C@@H](CC1CCCC1)Sc1ccc(C(C)(C)C)cc1	.	/	/	/	.	/	/	/
CCOC(=O)C1=C[C@@H](CC)N(S(=O)(=O)c2ccc(C)cc2)[C@H]1c1ccccc1	.	/	/	.	.	/	/	/
Nc1cc2c(cc1[N+](=O)[O-])-c1ccccc1C2=NO	.	/	/	.	44	.	.	24
NNc1nc2c(F)cccc2s1	.	.	.	.	.	.	/	/
O=C(Oc1coc(CSc2nnc(NC(=O)C3CC3)s2)cc1=O)c1ccccc1	.	.	.	.	.	.	/	/
SMILES	PRMT1 FP inh	ALR inh	LANA-H2A inh	ABHD5 PLIN5 PPI	rCAG RNA binder	Rtt109 Vps75	rCAG binder conf	dCAG dye counter
CCCC(=O)N1CCC[C@]2(CC[C@H](CCC(C)=O)O2)C1	.	/	/	/	.	/	/	/
O=C1/C(=C\c2ccc(O)c(O)c2)C(c2ccccc2)=NN1c1ccccc1	.	/	/	.	73.6	/	80.7	43.8
COc1ccccc1CNC(=O)COC(=O)c1cc(-c2ccco2)nc2ccccc12	.	.	.	.	41	/	.	17
COCC(C)NC(=O)C1CC(=O)N(CCc2ccc(F)cc2)C1 (stereo not drawn)	.	/	/	.	.	/	/	/
CN(C)c1cccc(C(=O)Nc2ccc(S(=O)(=O)Nc3nccs3)cc2)c1	.	/	/	.	36	.	.	10.0
COC(=O)[C@H](CC(C)C)N(Cc1cn(CC2CCCCC2)nn1)S(=O)(=O)c1ccccc1Br	.	/	/	/	.	/	/	/
Cc1ccc(S(=O)(=O)N2CCOCC2)cc1C(=O)Nc1ccc(S(=O)(=O)Nc2nccs2)cc1	.	.	.	.	38.6	.	.	11.6
COc1ccc(OC)c(C2CC(=O)N3CN(c4cccc(Cl)c4)CSC3=C2C#N)c1 (stereo not drawn)	.	.	.	.	.	.	/	/
COc1ccc(/C=N/NC(=O)c2[nH]c3ccc(C)cc3c2-c2ccccc2)c(C(=O)O)c1OC	.	99	.	.	39	.	46	15
O=C(Nc1ccc(S(=O)(=O)Nc2nccs2)cc1)c1cc(-c2ccccc2Cl)nc2ccccc12	.	.	.	.	76	.	77	41
O=C(Nc1ccc(F)cc1)Nc1nnc(-c2ccncc2)s1	.	.	.	.	.	.	/	/
Cc1cc(-n2c(C)cc(C(=O)CSc3[nH]c(=O)cc(C(F)(F)F)c3C#N)c2C)no1	.	.	.	.	42	.	38	9.1
Cc1cccc(OCC(=O)Nc2cccc(C(=O)Nc3ccccc3C(=O)O)c2)c1	.	.	.	.	71	.	66	29
CCCCN(C)C(=O)c1ccc(Nc2nc(C(N)COCc3ccccc3)cs2)nc1 (stereo not drawn)	.	/	/	.	.	/	/	/
O=C(CSc1ccsc1[N+](=O)[O-])Nc1cccc(F)c1	.	/	/	.	35.2	.	.	12.3
CC(=O)Nc1ccc(NC(=O)CNC(=O)c2sc3ccccc3c2Cl)cc1	.	/	/	.	.	.	/	/
COc1ccc(CCNc2nc(C)nc3c2nnn3Cc2ccccc2)cc1OC	.	.	.	.	.	.	/	/
COc1ccc([C@H]2C(C(=O)O)=C[C@@H](CC3CCCC3)N2S(=O)(=O)c2ccc(C)cc2)cc1OC	.	/	/	.	56	.	52	17
CC(C)(c1ccccc1)c1ccc(OCc2ccc(C(=O)O)o2)cc1	.	/	/	.	39	.	.	.
O=C(Sc1cccc2cccnc12)c1ccccc1Br	.	/	.	.	.	.	/	/
CCOC(=O)c1ccc(NC(=O)c2cc(S(=O)(=O)N3CCOCC3)ccc2O)cc1	.	.	.	.	49	.	40	9.2
CC(=O)Nc1ccc(NC(=O)CC(C)n2ccnc2)cc1 (stereo not drawn)	.	/	.	.	.	.	/	/
